HEK293 tox – Cytotoxic Profiling in HEK 293 Cell Line of Diverse Libraries Using Quantitative High-Throughput Screening; HEK 293 viability, ATP luminescence (CellTiter-Glo), 48-72 h; Potency, µM (series often up to 115 µM), most hits filed as inhibitors; 6.6% of 94,000 active; AID 1345083, 2018; note: nearly all actives have a fitted effect of over 60% in size
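HEK 293 cells at 250 cells/well were exposed to compounds by pintool transfer for 48 or 72 hr at 37 degree Celsius, 5% CO2. Viability was read as ATP-coupled luminescence with CellTiter-Glo after 10 min at room temperature.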
FLuc inh – Firefly luciferase inhibition profiling of diverse chemical library using quantitative high-throughput screening. Luciferin 4-monooxygenase (Photinus pyralis), P08659. purified P. pyralis luciferase, luminescence, biochemical. Potency, µM (top dose mostly 115 µM), usual class: inhibitors. 2.5% of 76,000 active; note: nearly all actives have a fitted effect of over 65% in size
Target sequence (P08659 whole entry, looked up): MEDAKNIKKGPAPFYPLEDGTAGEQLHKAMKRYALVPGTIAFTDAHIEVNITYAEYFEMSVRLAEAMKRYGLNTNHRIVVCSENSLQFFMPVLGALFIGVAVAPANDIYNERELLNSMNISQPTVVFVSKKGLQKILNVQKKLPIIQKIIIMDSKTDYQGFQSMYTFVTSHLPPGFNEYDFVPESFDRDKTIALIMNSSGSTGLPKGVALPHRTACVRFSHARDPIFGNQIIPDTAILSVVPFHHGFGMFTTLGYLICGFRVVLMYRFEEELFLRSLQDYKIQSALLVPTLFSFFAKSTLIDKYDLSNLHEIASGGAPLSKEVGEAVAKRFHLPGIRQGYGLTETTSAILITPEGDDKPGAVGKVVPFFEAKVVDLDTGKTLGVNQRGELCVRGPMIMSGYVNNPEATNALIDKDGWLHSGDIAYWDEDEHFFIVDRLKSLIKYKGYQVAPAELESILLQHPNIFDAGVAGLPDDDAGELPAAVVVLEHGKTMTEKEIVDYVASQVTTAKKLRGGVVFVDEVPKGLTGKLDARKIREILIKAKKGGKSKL
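Cell-free enzyme assay, 10nM P. pyralis luciferase, luciferin and ATP each at 10uM. Inhibition profiled over a 6-point titration, read as luminescence.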
3T3 cytotox – Cytotoxic Profiling in NIH 3T3 Cell Line of Diverse Libraries Using Quantitative High-Throughput Screening; NIH 3T3 viability, CellTiter-Glo ATP luminescence, 48-72 h; Potency, µM (series often up to 96.7 µM), usual class: inhibitors; 4.3% of 94,000 active; note: nearly all actives have a fitted effect of over 55% in size
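First NIH 3T3 cells are plated at 400 cells/well; next compound is pinned in; then plates incubate 48 or 72 hr at 37 °C; finally CellTiter-Glo is added and luminescence read after 10 min.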
NPR1 antag – Natriuretic polypeptide receptor (hNpr1) antagonism - Primary qHTS. 1.6% of 76,000 active. HEK293 hNpr1 GloSensor cGMP, ANP-stimulated luminescence. Potency, µM (doses to about 46.3 µM), actives largely listed as inhibitors. Atrial natriuretic peptide receptor 1 (Homo sapiens), P16066; calls by dose curve; note: nearly all actives have a fitted effect of over 60% in size
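HEK293 cells stably expressing human Npr1 and cGMP GloSensor pGS-40F, loaded 2 h with 2% GloSensor reagent, given compound 30 min at room temperature. Luminescence read before and 20 min after 0.1 nM hNppA.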
Each line names hits and unclear results; the compound was inactive in the other large screens; ! = a repeat was not active. Most compounds without a hit are left out; they make up all but 11% or so of the library. Unless noted, calls come from the whole dose curve; as a rule, active = well fitted curve in the direction sought with a large enough effect; inconclusive = small, poorly fitted or top-dose-only effect, or another doubt; inactive = no such curve, though single readings can be large; an effect the other way counts as inactive or inconclusive.

CN1CCC(Cc2ccc(C(=O)O)cc2)CC1	none
C=CCN(Cc1cccc(OCC)c1)C(=O)CC1CNCCO1 (stereo not drawn)	none
COc1ccc(Cn2c3c(c(=O)n2Cc2ccccc2)CCN(CC2CCOC2)C3)cc1 (stereo not drawn)	3T3 cytotox 28µM
COCCNC(=O)c1ccc2oc(-c3ccnc(Cl)c3)nc2c1	HEK293 tox inconclusive (no result: FLuc inh, NPR1 antag)
Cc1noc(C)c1-c1cc2cc(C(C)C)oc2c(-c2ccc(CO)cc2)n1	HEK293 tox inconclusive, 3T3 cytotox inconclusive
O=C(c1ccccc1Cl)N1CCC(c2nn(-c3ccccc3)c(=O)[nH]2)CC1	HEK293 tox inconclusive, 3T3 cytotox inconclusive
COC(=O)CNC(=O)C1CCCN(Cc2cccc(-c3ccc(F)cc3F)c2)C1 (stereo not drawn)	3T3 cytotox inconclusive (no result: FLuc inh, NPR1 antag)
CC(=O)Nc1ccc(C(=O)N2CCC3(CC2)N=C(c2ccccc2)NO3)cc1	FLuc inh 35µM
CNC(=O)CCn1ncc2cc(OCc3ccccc3-c3ccccc3C)ccc21	HEK293 tox inconclusive, 3T3 cytotox inconclusive
Cc1cn2nc(C(=O)N3CCN(c4ccccn4)CC3)cc2c(N2CCCC2)n1	HEK293 tox inconclusive, 3T3 cytotox inconclusive
CCCNC(=O)c1cccc2c1CCN2S(=O)(=O)c1ccccc1F	HEK293 tox inconclusive
COc1ccc2nc([C@H]3CCN(Cc4cccc(Cl)c4)C3)[nH]c2c1	HEK293 tox inconclusive, 3T3 cytotox inconclusive, NPR1 antag inconclusive
COc1cccc(C(O)c2nc(C(=O)Nc3ccc4c(c3)CC(=O)N4)c(C)o2)c1 (stereo not drawn)	HEK293 tox 100µM, 3T3 cytotox inconclusive
CC(=O)N1CCC(N2C[C@H](O)C[C@H]2c2nc(-c3cccc(C)c3)no2)CC1	HEK293 tox inconclusive, FLuc inh 20µM, 3T3 cytotox inconclusive
CCNC(=O)NC1(Cc2cc(-c3ccc(OC)cc3)on2)COC1	HEK293 tox inconclusive
NC(=O)c1ccc(NC(=O)c2cc3n(n2)CC(c2ccc(Br)cc2)OC3)cc1 (stereo not drawn)	HEK293 tox 35.5µM, 3T3 cytotox inconclusive, NPR1 antag inconclusive
CC1(C(=O)NCC2CC2)CCc2cnc(NCc3ccccc3)nc21 (stereo not drawn)	HEK293 tox 40µM, 3T3 cytotox inconclusive
O=C(C1CCN(c2nccc(Nc3ccccc3Cl)n2)CC1)N1CCC(Cc2ccccc2)CC1	HEK293 tox 25µM, 3T3 cytotox inconclusive (no result: FLuc inh, NPR1 antag)
Cn1ncc2c(N[C@@H](Cc3ccccc3)C(N)=O)nc(-c3ccncc3)nc21	HEK293 tox 32µM, 3T3 cytotox inconclusive
Cc1ccc2nc(C3CCCN(Cc4cccc(-c5cccnc5)c4)C3)[nH]c(=O)c2c1 (stereo not drawn)	HEK293 tox 32µM!, 3T3 cytotox inconclusive
COc1ccc(NC(=O)c2ccc3c(c2)N(S(C)(=O)=O)CC3)cc1Cl	HEK293 tox inconclusive, FLuc inh 1µM, NPR1 antag inconclusive
COC(=O)[C@@H]1Cc2c([nH]c3ccccc23)[C@H]2C[C@H](NCCO)C[C@@H](c3ccccc3)N21	HEK293 tox inconclusive, FLuc inh inconclusive, 3T3 cytotox 45µM
Cn1cnc2ccc(-c3ccncc3)nc2c1=O	HEK293 tox inconclusive, 3T3 cytotox 79.4µM
CC(=O)Nc1ccc(S(=O)(=O)N[C@H]2C[C@@H](c3nc(-c4ccc(F)cc4)no3)N(C)C2)cc1	HEK293 tox inconclusive, NPR1 antag inconclusive
Cc1nn2c(c1-c1ccccc1C(C)C)N(C(=O)c1cc3ccccc3n1C)CCC2	HEK293 tox 50µM, 3T3 cytotox 22µM, NPR1 antag inconclusive
Cc1ccc(NC(=O)Cn2c(N3CCCCC3)nc(C)c(C)c2=O)cc1C	HEK293 tox 22.4µM, 3T3 cytotox inconclusive
CC(C)c1nc2c(c(-c3ccc(O)cc3)n1)CN(Cc1ccc(C(F)(F)F)cc1)CC2	HEK293 tox 40µM, 3T3 cytotox inconclusive
Cc1ccc(CN2CCn3c(nn(-c4ccncc4)c3=O)C2)cc1	HEK293 tox inconclusive, 3T3 cytotox inconclusive, NPR1 antag 20µM
COC(=O)c1ccc2nc(C[C@@H]3C[C@@H](C(C)C)[C@H](CNC4CCN(C(C)=O)CC4)C=C3C)[nH]c2c1	HEK293 tox inconclusive, 3T3 cytotox inconclusive
COc1ccc(CC(=O)NC2CCN(c3nccc(Nc4ccccc4F)n3)CC2)cc1	HEK293 tox inconclusive, 3T3 cytotox 45µM (no result: FLuc inh, NPR1 antag)
O=C(NCc1ccc(F)cc1)c1nc(-c2ccc(F)cc2)c2cnccn12	HEK293 tox inconclusive, 3T3 cytotox inconclusive
COc1ccc(C(=O)N2CCn3c(nn(-c4ccc(OC)cc4)c3=O)C2)cc1	3T3 cytotox inconclusive (no result: FLuc inh, NPR1 antag)
CC1=C[C@@H](CNC(=O)c2ccc(F)cc2)[C@H](C(C)C)C[C@H]1Cc1nnc(-c2ccncc2)o1	HEK293 tox 35µM, 3T3 cytotox inconclusive, NPR1 antag inconclusive
COC(=O)NC1CCN(Cc2cccc(-c3ccc(SC)cc3)c2)CC1	HEK293 tox inconclusive, 3T3 cytotox 32µM (no result: FLuc inh, NPR1 antag)
COc1ccc(-c2nc3cnccn3c2NCCC(=O)O)cc1	FLuc inh 35.5µM
Cn1ncc2c(C(=O)NC3CCC3)cc(-c3ccccc3C(F)(F)F)nc21	HEK293 tox inconclusive (no result: FLuc inh, NPR1 antag)
COc1ccc(-c2ccc3c(c2)C(=O)N2C[C@@H](NS(=O)(=O)c4ccc(F)cc4)C[C@H]2C(=O)N3)c(OC)c1	HEK293 tox 28µM, 3T3 cytotox inconclusive
CN1c2cc(C(=O)Nc3ccc(F)cc3)ccc2C(=O)N2CCCCCC21 (stereo not drawn)	HEK293 tox inconclusive, FLuc inh 25µM, 3T3 cytotox inconclusive
COc1ccc(NC(=O)c2cc3n(n2)CC(c2ccc4c(c2)OCO4)OC3)c(OC)c1 (stereo not drawn)	HEK293 tox inconclusive, 3T3 cytotox inconclusive
Cc1cnc(CCNC(=O)C2(c3ccccc3)CC2)n1C1CCCCCC1	HEK293 tox 40µM, 3T3 cytotox inconclusive
O=C(c1ccc2nnc(-c3cc[nH]c3)n2c1)N1CCOCC1	none (no result: FLuc inh, NPR1 antag)
COc1ccc(-n2nc3n(c2=O)CCN(Cc2ccccc2)C3)cc1	HEK293 tox inconclusive, 3T3 cytotox 8.9µM (no result: FLuc inh, NPR1 antag)
O=C(O)c1ccc(-c2nc3ncccc3[nH]2)cc1	none
CC1CN(C(=O)C2CCN(c3nc(-c4ccccc4)nc4c3CCC4)CC2)CCN1 (stereo not drawn)	HEK293 tox inconclusive, 3T3 cytotox inconclusive
O=C(NCCN1CCOCC1)c1noc(-c2ccccc2F)n1	none
O=C(C1CCCN1C(=O)c1cccc(Cl)c1)N1CCC(N2CCOCC2=O)CC1 (stereo not drawn)	none (no result: FLuc inh, NPR1 antag)
COc1ccc(-c2ccc3ncc(Nc4ccc(CCO)cc4)n3n2)cn1	HEK293 tox inconclusive, 3T3 cytotox inconclusive
COc1cccc(CN2CCOC3CCN(CCCc4ccccc4)CC3C2=O)c1 (stereo not drawn)	HEK293 tox inconclusive, 3T3 cytotox 79µM
COc1cc(SC)ccc1C(=O)N[C@H]1CCN2C(=O)[C@@H](CC(C)C)NC(=O)[C@@H]2C1	none
CN(C)C(=O)c1cc(-c2ccc(Cl)cc2Cl)c2cnn(C)c2n1	none (no result: FLuc inh, NPR1 antag)
O=C1[C@H]2CN(Cc3ccc(F)c(Cl)c3)C[C@H]2C(=O)N1Cc1ccc2c(c1)OCO2	HEK293 tox 35µM, 3T3 cytotox inconclusive
